The list is not random: actives were taken first. Their share in the collection is about 11%.
hNpr1 antagonist = antagonists of human natriuretic peptide receptor Npr1 | P16066 | HEK293 hNpr1 GloSensor cGMP, ANP-stimulated luminescence | Potency, µM (highest dose often 46.3 µM), for inactives: top-dose activity change, negative = inhibition, actives largely listed as inhibitors | 1.6% of 76,000 active | AID 1347048; calls by dose curve; further: nearly all actives have a fitted effect of over 60% in size
Target sequence (P16066 whole entry, looked up): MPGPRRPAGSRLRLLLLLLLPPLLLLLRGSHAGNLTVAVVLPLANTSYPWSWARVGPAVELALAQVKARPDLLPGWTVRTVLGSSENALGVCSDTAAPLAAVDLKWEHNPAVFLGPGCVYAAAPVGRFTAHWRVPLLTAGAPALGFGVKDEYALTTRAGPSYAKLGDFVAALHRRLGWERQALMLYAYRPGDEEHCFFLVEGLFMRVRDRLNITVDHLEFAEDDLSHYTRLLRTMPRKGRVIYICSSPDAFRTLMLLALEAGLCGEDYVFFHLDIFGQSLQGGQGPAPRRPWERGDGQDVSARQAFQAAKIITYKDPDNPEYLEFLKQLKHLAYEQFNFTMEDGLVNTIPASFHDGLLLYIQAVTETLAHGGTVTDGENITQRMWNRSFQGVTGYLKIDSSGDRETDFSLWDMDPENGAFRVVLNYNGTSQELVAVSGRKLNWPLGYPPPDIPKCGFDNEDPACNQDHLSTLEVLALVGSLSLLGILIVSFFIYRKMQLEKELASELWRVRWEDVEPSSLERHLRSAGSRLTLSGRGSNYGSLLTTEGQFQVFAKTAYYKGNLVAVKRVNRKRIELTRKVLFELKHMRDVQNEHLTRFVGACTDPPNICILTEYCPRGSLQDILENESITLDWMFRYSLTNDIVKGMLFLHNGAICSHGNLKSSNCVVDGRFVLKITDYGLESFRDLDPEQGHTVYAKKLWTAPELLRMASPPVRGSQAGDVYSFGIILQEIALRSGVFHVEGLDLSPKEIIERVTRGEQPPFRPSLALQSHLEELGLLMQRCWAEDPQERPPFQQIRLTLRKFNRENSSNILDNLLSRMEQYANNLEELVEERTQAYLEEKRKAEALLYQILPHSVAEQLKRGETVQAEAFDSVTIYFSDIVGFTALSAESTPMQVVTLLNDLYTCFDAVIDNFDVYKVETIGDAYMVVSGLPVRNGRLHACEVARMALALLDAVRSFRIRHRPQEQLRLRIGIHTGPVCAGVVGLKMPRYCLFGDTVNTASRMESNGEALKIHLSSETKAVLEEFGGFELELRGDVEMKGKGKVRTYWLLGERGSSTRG
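Compound pre-incubated 30 min at room temperature on GloSensor-loaded HEK293 cells stably carrying hNpr1 and the pGS-40F cGMP biosensor. Stimulation uses hNppA at 0.1 nM final; luminescence is taken at baseline and 20 min post-agonist.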
FLuc inh = inhibitors of firefly (Photinus pyralis) luciferase | P08659 | purified P. pyralis luciferase, luminescence, biochemical | Potency, µM (doses to about 115 µM), hits mostly inhibitors | 2.5% of 76,000 active; further: nearly all actives have a fitted effect of over 65% in size
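Luminescence read by CCD imager after adding enzyme (10nM final) to wells holding compound, titrated in qHTS. Substrates 10uM each D-luciferin and ATP; buffer 50mM Tris acetate pH 7.5, 10mM Mg acetate, Tween-20, BSA.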
HEK cytotox = kills HEK 293 cells. HEK 293 viability, ATP luminescence (CellTiter-Glo), 48-72 h. Potency, µM (highest dose often 115 µM), without a hit: top-dose activity change, negative = cytotoxicity, hits mostly inhibitors. 6.6% of 94,000 active. AID 1345083; further: nearly all actives have a fitted effect of over 60% in size
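ATP-coupled CellTiter-Glo luminescence served as viability read-out, recorded 10 min after reagent addition at room temperature. HEK 293 cells, 250 cells/well, had been incubated with pintool-transferred compound for 48 or 72 hr at 37 degree Celsius.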
NIH3T3 tox = NIH 3T3 cell cytotoxicity; NIH 3T3 viability, CellTiter-Glo ATP luminescence, 48-72 h; Potency, µM (doses to about 96.7 µM), inactives show at the top dose activity change, negative = cytotoxicity, most hits filed as inhibitors; 4.3% of 94,000 active; AID 1345082; further: nearly all actives have a fitted effect of over 55% in size
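First NIH 3T3 cells are plated at 400 cells/well; next compound is pinned in; then plates incubate 48 or 72 hr at 37 °C; finally CellTiter-Glo is added and luminescence read after 10 min.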
An asterisk follows results filed as active; [ ] = dose if it differs, or a comment. Unless noted, the call rests on the fitted dose curve; in most records, active means well fitted curve in the direction sought with a large enough effect; inconclusive means small, poorly fitted or top-dose-only effect, or another doubt; inactive means no such curve, though single readings can be large; an effect the other way counts as inactive or inconclusive. On the % scale 0 is the no-effect control and ±100 the full control effect; potency means the concentration at half of the fitted maximal effect.

`COC(=O)N1CCCC(C(=O)N2CCC(c3nc4ncccc4[nH]3)CC2)C1` (centres undefined) gave HEK cytotox inactive and NIH3T3 tox -3%.
Screening COc1ncccc1-c1ncc2c(n1)OCCN(c1cccc(C(F)(F)F)c1)C2=O returned hNpr1 antagonist 1%[70.6 µM], FLuc inh inactive, HEK cytotox -16%[172 µM] and NIH3T3 tox 25µM*.
N#Cc1cccc(CN2CC[C@@H]3OCC(=O)N(Cc4c[nH]c5ccccc45)[C@H]3CC2)c1 was read as hNpr1 antagonist -9%[70.6 µM], FLuc inh inactive, HEK cytotox 100µM* and NIH3T3 tox inconclusive.
CN1CCC(N2C[C@@H]3C[C@H]2C(=O)N(Cc2ccc(OC(F)(F)F)cc2)c2ccccc2O3)CC1 was read as hNpr1 antagonist -3%, FLuc inh inactive, HEK cytotox inconclusive and NIH3T3 tox 40µM*.
`Cc1c(F)cccc1NC(=O)C1CN(S(=O)(=O)C2CC2)CC12CCCCC2` (centres undefined) gave hNpr1 antagonist -1%, FLuc inh inactive, HEK cytotox inconclusive and NIH3T3 tox inconclusive.
`Cn1c(C(=O)NCCc2cnc[nH]2)nc2nc(-c3ccccc3)c(Cl)cc21` gave hNpr1 antagonist -13%[70.6 µM], FLuc inh inconclusive, HEK cytotox inconclusive and NIH3T3 tox 28µM*.
O=C(NC1CCN(c2ccnc3ccnn23)C1)c1cccc(Br)c1 (centres undefined) was read as HEK cytotox inconclusive and NIH3T3 tox -25%[138 µM].
`CN1CCC2(C1)CN(CC1CC1)c1ccc(C(=O)NCc3cccs3)cc12` (centres undefined) gave hNpr1 antagonist -11%[70.6 µM], FLuc inh inactive, HEK cytotox 100µM* and NIH3T3 tox inconclusive.
`O=S(=O)(Cc1ccccc1)NC[C@H]1Cn2cc(-c3ccccc3)nc2CO1` gave hNpr1 antagonist 5%[70.6 µM], FLuc inh inconclusive, HEK cytotox inconclusive and NIH3T3 tox -18%[138 µM].
Screening COc1ccc(Nc2ccnc(N3CCC(C(=O)NCC4CC4)CC3)n2)cc1 returned HEK cytotox inconclusive and NIH3T3 tox 40µM*.
Screening CC(C)Cc1noc(-c2ccc(N3CCCC(C(C)(C)O)C3)nc2)n1 (centres undefined) returned hNpr1 antagonist -11%, FLuc inh inactive, HEK cytotox inconclusive and NIH3T3 tox inconclusive.
O=C(CNC(=O)c1ccc(-c2cnc3ccccc3c2)cc1)NCc1ccc(F)cc1F was read as HEK cytotox inconclusive and NIH3T3 tox -34%.
`O=C1CC2(CCN(C(=O)c3ccccc3)CC2)Oc2ccccc21` gave hNpr1 antagonist 2%[70.6 µM], FLuc inh inactive, HEK cytotox inconclusive and NIH3T3 tox inconclusive.
`COc1cccc(NC(=O)c2ccc3c(c2)NC(C)(COc2cccnc2)CO3)c1` (centres undefined) gave hNpr1 antagonist 22µM*, FLuc inh inconclusive, HEK cytotox 50µM* and NIH3T3 tox inconclusive.
Screening O=C1NC(=NC2CCCC2)C2(CCN(Cc3cccnc3)C2)N1c1cc(F)cc(F)c1 (centres undefined) returned HEK cytotox inactive and NIH3T3 tox 32µM*.
For COc1ccccc1-c1nnc([C@H]2CCN(Cc3ccccn3)C2)o1 the results were hNpr1 antagonist -5%[70.6 µM], FLuc inh inactive, HEK cytotox inconclusive and NIH3T3 tox 35µM*.
`COc1ccc(CCNC(=O)c2ccc(Cn3ccn4nc5c(c4c3=O)CCCC5)cc2)cc1OC` gave hNpr1 antagonist inconclusive, FLuc inh inactive, HEK cytotox 40µM* and NIH3T3 tox inconclusive.
`CCn1c(=O)c2c(cc(C)n2C)n(CC(=O)Nc2ccc(F)cc2F)c1=O` gave hNpr1 antagonist 5%, FLuc inh inactive, HEK cytotox 3% and NIH3T3 tox -15%.
`CCn1ccnc1CN(C)Cc1cn(C)nc1-c1ccc(Oc2ccccc2)cc1` gave hNpr1 antagonist -8%, FLuc inh inactive, HEK cytotox 40µM* and NIH3T3 tox inconclusive.
Screening O=C(Nc1cccnc1)[C@@H]1CCCN1c1ccnc2ccnn12 returned HEK cytotox -14%[172 µM] and NIH3T3 tox -19%[138 µM].
COc1ccc(-c2ccc3nc(-c4ccccc4C)oc3c2)c(OC)c1OC was read as hNpr1 antagonist -13%, FLuc inh inactive, HEK cytotox inconclusive and NIH3T3 tox inconclusive.
Screening O=C1NC(=NC2CCCC2)C2(CCN(CC3CCCCC3)CC2)N1c1cc(F)cc(F)c1 returned HEK cytotox -23% and NIH3T3 tox -13%.
For COC(=O)[C@@H]1Cc2c([nH]c3ccccc23)[C@H]2C[C@@H](NCCNC(C)=O)C[C@@H](c3ccc(C)cc3)N21 the results were hNpr1 antagonist -12%, FLuc inh inactive, HEK cytotox 28µM* and NIH3T3 tox 28µM*.
`CCC(=O)N1CCc2[nH]nc(C(=O)NCCCc3ccccc3)c2C1` gave hNpr1 antagonist -12%, FLuc inh inactive, HEK cytotox inconclusive and NIH3T3 tox inconclusive.
COc1ccc(Cn2c(=O)c(C(=O)N3CCN([S+](=O)([O-])c4cccs4)CC3)nc3cccnc32)cc1 was read as HEK cytotox -30% and NIH3T3 tox -19%.
For COc1ccc(-n2c(=O)c(C(=O)N3CCOCC3)nc3cccnc32)cc1 the results were HEK cytotox -6% and NIH3T3 tox -19%.
CCN1C(=O)CCC2(C(=O)NCCN(C)C3CCCCC3)CCCC=C12 (centres undefined) was read as hNpr1 antagonist -3%, FLuc inh inactive, HEK cytotox 45µM* and NIH3T3 tox inconclusive.
CN1c2cc(C(=O)N3CCN(c4ccccc4Cl)CC3)ccc2C(=O)N2CCCCC21 (centres undefined) was read as hNpr1 antagonist 0%, FLuc inh inactive, HEK cytotox 40µM* and NIH3T3 tox inconclusive.
`Cc1ccc(C(=O)N2CCCCCCNC(=O)[C@@H]3C[C@@H](c4nc(-c5cccnc5)no4)C[C@@H]32)s1` gave hNpr1 antagonist 0%, FLuc inh inactive, HEK cytotox 1% and NIH3T3 tox -24%.
Screening C[C@H](O)C(=O)N1CCc2ccc(S(=O)(=O)NCCOc3ccccc3)cc2C1 returned hNpr1 antagonist -1%, FLuc inh inactive, HEK cytotox inconclusive and NIH3T3 tox -14%.
Screening CC(C)c1ccc(CC(=O)N2CCCc3ncc(C(=O)NCCc4c[nH]c5ccccc45)cc32)cc1 returned hNpr1 antagonist -5%, FLuc inh inactive, HEK cytotox 25µM* and NIH3T3 tox 11µM*.
Screening O=C(NCC1CC1)c1nc2cccnc2n(Cc2ccccc2)c1=O returned HEK cytotox -29%[172 µM] and NIH3T3 tox inconclusive.
COc1cccc(-c2cc(-c3ccncc3)c3cncn3c2)c1OC was read as hNpr1 antagonist -4%[70.6 µM], FLuc inh inactive, HEK cytotox 89µM* and NIH3T3 tox inconclusive.
`O=C(Nc1cccc(C(F)(F)F)c1)N1C[C@@H](F)[C@@H](OCc2nc3ccccc3[nH]2)C1` gave hNpr1 antagonist -10%[70.6 µM], FLuc inh inactive, HEK cytotox 100µM* and NIH3T3 tox 100µM*.

Screens (PubChem BioAssay)
